We go through 10 compounds from PubChem BioAssay.

Calls of active or inactive are those of the source. Unless noted, how the calls were made is not given here.

A short description of assay [1]: resazurin metabolic signal in HepG2 cells – cell-based, resazurin fluorescence, 24 h, PK04 Diversity Set, profiling panel (AID 1172). The note with it: HepG2 viability, higher = more signal. A general note: Alamar Blue is a resazurin reagent that responds to reducing activity.
Assay [2] is described as follows: budding yeast growth changes without added modifier – OD600, strain BY4716, 24 h, basal condition, primary screen (AID 1173). To be noted: S. cerevisiae BY4716 growth, OD600, 24 h; higher = more signal, called active from +8 up or from −8 down.
Assay [3] can be described thus: viability profiling in MM1S myeloma cells – cell-based, resazurin fluorescence, basal, 24 h, PK04 Diversity Set, profiling panel (AID 1174).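 Further: MM1S multiple myeloma cell line.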 To be noted: higher = more signal, called active from +8 up or from −8 down.
For assay [4], the target named is Dihydroorotate dehydrogenase (quinone), mitochondrial (Plasmodium falciparum (isolate 3D7)) (UniProt Q08210). Description: inhibition of P. falciparum DHODH – biochemical, C-terminal His tag, absorbance 600 nm, primary screen (AID 1175).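 Further: recombinant parasite enzyme with a five histidine tag at its C terminus.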 To be noted: PfDHODH enzyme, DCIP absorbance 600 nm; higher = more signal, called active from +8 up or from −8 down.
Dihydroorotate dehydrogenase (quinone), mitochondrial (Plasmodium falciparum (isolate 3D7)), sequence (Q08210 whole entry, looked up): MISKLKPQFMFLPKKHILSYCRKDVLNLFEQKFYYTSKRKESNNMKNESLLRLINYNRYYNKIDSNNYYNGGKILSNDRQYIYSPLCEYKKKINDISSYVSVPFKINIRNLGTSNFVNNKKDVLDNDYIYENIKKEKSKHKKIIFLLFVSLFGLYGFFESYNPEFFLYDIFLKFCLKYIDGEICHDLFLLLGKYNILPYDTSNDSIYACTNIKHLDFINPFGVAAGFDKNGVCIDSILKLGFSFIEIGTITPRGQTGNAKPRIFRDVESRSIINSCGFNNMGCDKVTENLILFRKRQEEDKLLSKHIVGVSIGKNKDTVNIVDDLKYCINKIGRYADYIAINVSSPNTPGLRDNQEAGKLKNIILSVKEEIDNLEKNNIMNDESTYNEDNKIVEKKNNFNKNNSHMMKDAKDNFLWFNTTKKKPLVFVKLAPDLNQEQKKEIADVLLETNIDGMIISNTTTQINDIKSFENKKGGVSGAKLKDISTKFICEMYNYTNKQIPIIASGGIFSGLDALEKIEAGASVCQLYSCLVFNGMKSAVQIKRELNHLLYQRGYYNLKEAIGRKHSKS
Assay [5] can be described thus: inhibition of PAO1 biofilm formation – strain PAO1, LB-PBS medium, absorbance 600 nm, primary screen (AID 1176). The note with it: P. aeruginosa PAO1 growth/biofilm, A600, 12 h; higher = more signal.
The nature of assay [6]: growth modulation of vineyard yeast isolate – strain RM11-1a, OD600, basal, 24 h, primary screen (AID 1177).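 Further: cultures grown under basal conditions with no added stressor.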 The note with it: S. cerevisiae RM11-1a growth, OD600, 24 h; higher = more signal, called active from +8 up or from −8 down.
Assay [7] in a line: growth of efflux-deficient E. coli DRC39 – strain DRC39, OD650, 24 h, E. coli filamentation inducers, primary screen (AID 1178).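 Further: growth measured as culture turbidity by optical density at 650 nm.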 To be noted: E. coli DRC39 acrAB, higher = more signal, called active from +8 up or from −8 down.
Assay [8] can be described thus: growth of efflux-deficient E. coli DRC39 – strain DRC39, OD650, 48 h, E. coli filamentation inducers, primary screen (AID 1179).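 Further: screen aims at cell division blockers that make cells filament.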 To be noted: E. coli DRC39 delta-acrAB growth, higher = more signal, called active from +8 up or from −8 down.
Assay [9] in a line: viability profiling in RPMI8226 myeloma cells – cell-based, resazurin fluorescence, basal, 24 h, PK04 Diversity Set, profiling panel (AID 1180).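 Further: RPMI8826 multiple myeloma cell line at 5000 cells per well.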 To be noted: higher = more signal.
Assay [10] deals with E3 ubiquitin-protein ligase XIAP (Homo sapiens) (UniProt P98170). The assay is described as follows: small molecules binding XIAP protein – biophysical, small-molecule microarray, fluorescence 635 nm, primary screen (AID 1181).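 Further: score merges 667 nm emission and signal to noise over triplicate slides.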 To be noted: higher = more signal.
E3 ubiquitin-protein ligase XIAP (Homo sapiens), sequence (P98170 whole entry, looked up, the tested form may be a part): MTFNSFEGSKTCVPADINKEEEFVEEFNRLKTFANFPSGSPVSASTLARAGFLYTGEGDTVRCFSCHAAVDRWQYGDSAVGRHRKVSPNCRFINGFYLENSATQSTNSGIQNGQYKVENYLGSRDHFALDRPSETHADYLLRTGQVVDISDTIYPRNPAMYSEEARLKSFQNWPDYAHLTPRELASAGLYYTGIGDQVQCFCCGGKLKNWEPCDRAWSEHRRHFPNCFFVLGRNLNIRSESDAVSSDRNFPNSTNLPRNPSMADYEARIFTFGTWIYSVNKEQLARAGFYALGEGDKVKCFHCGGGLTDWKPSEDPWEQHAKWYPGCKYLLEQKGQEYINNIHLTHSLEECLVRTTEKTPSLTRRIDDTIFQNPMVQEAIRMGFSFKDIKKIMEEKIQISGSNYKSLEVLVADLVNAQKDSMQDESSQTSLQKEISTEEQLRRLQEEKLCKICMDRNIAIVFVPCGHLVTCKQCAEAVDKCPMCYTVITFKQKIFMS
Assay [11] concerns XIP peptide (Xip251-270) binding. Description: XIP fragment 251-270 binding compounds – biochemical, small-molecule microarray, fluorescence 635/667 nm, 0.1 µg/mL protein, primary screen (AID 1182). The note with it: fluorescent protein binding, 635 nm, higher = more signal, called active from +8 up or from −8 down.
Assay [12] relates to XIP peptide (Xip251-270). The assay is described as follows: compounds binding XIP fragment 251-270 – biochemical, small-molecule microarray, fluorescence 635/667 nm, 0.5 µg/mL protein, primary screen (AID 1183). The note with it: fluorescence 635 nm, higher = more signal.
Assay [13] in a line: blood-stage malaria parasite viability loss – strain 3D7, DAPI fluorescence, 100 nL, primary screen (AID 1184).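 Further: parasites grown inside human red blood cells in medium with human serum.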 The note with it: P. falciparum 3D7 growth, 3 d, higher = more signal.
Assay [14] deals with Homeobox protein Hox-A13 (Mus musculus) (UniProt Q62424). Description: disruptors of Hoxa13 oligonucleotide interaction – biochemical, fluorescence polarization, labeled oligonucleotide, primary screen (AID 1185). To be noted: Hoxa13:DNA binding, 15 min, higher = more signal, called active from +8 up or from −8 down. (Polarisation of emitted light reports the rotation of a fluorescent probe.)
Homeobox protein Hox-A13 (Mus musculus), sequence (Q62424 whole entry, looked up): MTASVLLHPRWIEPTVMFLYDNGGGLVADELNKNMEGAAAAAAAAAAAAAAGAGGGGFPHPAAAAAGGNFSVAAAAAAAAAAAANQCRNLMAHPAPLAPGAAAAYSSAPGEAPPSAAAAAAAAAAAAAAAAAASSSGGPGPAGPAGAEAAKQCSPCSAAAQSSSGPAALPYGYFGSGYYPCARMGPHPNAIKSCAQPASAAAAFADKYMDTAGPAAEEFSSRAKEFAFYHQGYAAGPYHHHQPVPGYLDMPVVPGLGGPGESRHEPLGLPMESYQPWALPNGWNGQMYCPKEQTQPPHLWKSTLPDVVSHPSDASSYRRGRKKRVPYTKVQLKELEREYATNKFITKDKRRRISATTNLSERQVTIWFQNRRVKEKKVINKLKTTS

Assay [15] can be described thus: blockers of DNA damage checkpoint Chk1 activation – imaging, HeLa, hydroxyurea, phospho-Chk1 antibody, percent positive cells, primary screen (AID 1186). To be noted: hydroxyurea-induced phospho-Chk1 immunofluorescence imaging, higher = more signal.
Assay [16] is described as follows: blockers of DNA damage checkpoint Chk1 activation – imaging, HeLa, hydroxyurea, phospho-Chk1 nuclear intensity, primary screen (AID 1187). To be noted: hydroxyurea-induced phospho-Chk1 immunofluorescence imaging, higher = more signal.

Turning to `CN1C2C=C(CCCO)C(C3C(=O)N(C(N)=O)C(=O)C32)C1C1CC1` (stereo not given), the z-score is -0.444 in assay [1]; 0.796 (inactive) in assay [2]; -0.179 (inactive) in assay [3]; -0.341 (inactive) in assay [5]; -0.18 (inactive) in assay [6]; -0.686 (inactive) in assay [7]. In addition, the z-score in assay [8] was -0.743 (inactive); in assay [9], -0.761; in [13] it was 1.89; in assay [14], -7.09 (inactive); in assay [15], -0.25 (inactive); in assay [16], 0.161 (inactive). In addition, the composite z-score in assay [4] is -0.884 (inactive); in assay [10], 0.0361; in [11], 0.379 (inactive); in [12] it was -0.0081.
With `CC(CO)N1C(=O)[C@@H]2[C@H]3C(=O)OCC=C[C@H]3OC23C=CCN(Cn2nnc4ccccc42)C(=O)[C@@H]13` (stereo not given in full), the z-score in assay [1] was -0.628; in assay [2], 0.0199 (inactive); in assay [3], -0.124 (inactive); in assay [5], -0.0558 (inactive); in [6], -1.27 (inactive); in assay [7] it was -0.11 (inactive). The z-score in assay [8] was -0.331 (inactive); in [9] it was -0.35; in [13] it was 0.212; in assay [14], -3.47 (inactive); in assay [15], 0.612 (inactive); in assay [16], 0.424 (inactive). In addition, the composite z-score is 0.29 (inactive) in assay [4], -0.334 in assay [10], -0.0787 (inactive) in assay [11] and -1.27 in assay [12].
On to `C=CCN1C(=O)[C@]2(CCC(=O)OC(C)(C)C)N=C(c3ccc(OCCCO)cc3)O[C@@H]2c2ccccc21`, for which the z-score was -1.11 in assay [1]; -1.32 (inactive) in assay [2]; -3.44 (inactive) in assay [3]; 0.314 (inactive) in [5]; 0.853 (inactive) in assay [6]; 0.93 (inactive) in assay [7]. In addition, the z-score in [8] is 0.685 (inactive); in assay [9] it was -6.48; in [13], -1.34; in assay [14], -2.63 (inactive); in [15] it was -0.646 (inactive); in assay [16], -0.541 (inactive). Moreover, the composite z-score is -0.292 (inactive) in assay [4], -0.0387 in assay [10], 0.0041 (inactive) in [11] and 0.464 in assay [12].
As for `C=C(/C(=C/C[C@H](OC(C)=O)c1ccc(CO)o1)c1cnc2ccccc2c1)C(C)C`, the z-score in [1] is 0.523; in assay [2], -0.269 (inactive); in assay [3] it was -0.575 (inactive); in assay [5], 0.898 (inactive); in [6], 0.376 (inactive); in [7], 0.307 (inactive). Moreover, the z-score in assay [8] was -0.219 (inactive); in assay [9], -0.659; in assay [13], -1.14; in [14], -6.46 (inactive); in assay [15], -0.136 (inactive); in assay [16], 0.181 (inactive). For the same compound, the composite z-score was -7.07 (inactive) in assay [4], -0.0095 in assay [10], 0.0103 (inactive) in assay [11] and 0.769 in [12].
Take `COc1ccc([Si](C)(C)[C@@H]2[C@@H](CC(=O)N3CCC[C@H]3CO)O[C@]3(C(=O)N(Cc4cccc(N5C(=O)COc6ccccc65)c4)c4ccccc43)[C@H]2C)cc1`: the z-score in [1] was -1.58; in assay [2], 0.107 (inactive); in assay [3] it was -3.43 (inactive); in assay [5], 0.425 (inactive); in assay [6], 0.0195 (inactive); in assay [7], 0.719 (inactive). For the same compound, the z-score is 0.374 (inactive) in assay [8]; -5.39 in [9]; -0.317 in [13]; -2.42 (inactive) in [14]; -0.167 (inactive) in assay [15]; -0.614 (inactive) in assay [16]. For the same compound, the composite z-score was -1.54 (inactive) in assay [4], -0.102 in [10], 0.527 (inactive) in [11] and 0.608 in assay [12].
`COc1ccc([Si](C)(C)[C@@H]2[C@@H](CCO)O[C@]3(C(=O)N(Cc4cccc(NC(=O)[C@H](C)O)c4)c4ccccc43)[C@H]2C)cc1`: the z-score was -5.97 in assay [1]; 0.728 (inactive) in assay [2]; -9.06 (active) in assay [3]; 1.25 (inactive) in assay [5]; 4.9 (inactive) in assay [6]; 0.0065 (inactive) in assay [7]. The z-score was -0.811 (inactive) in assay [8]; -6.22 in assay [9]; -2.69 in assay [13]; -5.95 (inactive) in assay [14]; 0.214 (inactive) in assay [15]; -0.189 (inactive) in [16]. Further, the composite z-score in assay [4] is 0.554 (inactive); in assay [10], 0.0479; in assay [11], 0.789 (inactive); in [12], 0.755.
For `O=C1O[C@@H](c2ccccc2)[C@@H](c2ccccc2)N2[C@@H](c3ccc(OCCO)cc3)[C@]3(C(=O)Nc4ccc(C#CC5=CCCCC5)cc43)[C@@H](C(=O)NC[C@H](O)c3ccccc3)[C@H]12`, the z-score in assay [1] was -0.661; in [2], 1.49 (inactive); in assay [3] it was -1.94 (inactive); in assay [5], 3.14 (inactive); in assay [6], 2.72 (inactive); in assay [7], -0.107 (inactive). Moreover, the z-score was -0.245 (inactive) in assay [8]; -3.11 in assay [9]; -1.35 in [13]; 3.28 (inactive) in [14]; 0.27 (inactive) in [15]; 0.433 (inactive) in assay [16]. Besides, the composite z-score in assay [4] is -0.729 (inactive); in assay [10], -0.118; in assay [11] it was 0.127 (inactive); in assay [12], 0.693.
As for `COC(=O)[C@@]1(Cc2ccccc2)[C@H]2c3cc(C(=O)N(C)C)n(Cc4ccc(C)o4)c3C[C@H]2CN1C(=O)c1ccccc1`, the z-score was -0.98 in assay [1]; 1.51 (inactive) in assay [2]; -3.41 (inactive) in assay [3]; 3.55 (inactive) in assay [5]; 1.25 (inactive) in assay [6]; -0.513 (inactive) in [7]. For the same compound, the z-score in [8] was -1.08 (inactive); in assay [9] it was -3.13; in [13], -1.81; in assay [14], 0.0385 (inactive); in [15], 1.19 (inactive); in [16], 0.841 (inactive). Further, the composite z-score was -2.93 (inactive) in [4], 0.696 in assay [10], 0.681 (inactive) in assay [11] and -0.523 in assay [12].
Regarding `O=C1O[C@H](c2ccccc2)[C@H](c2ccccc2)N2[C@H]1[C@@H](C(=O)O)[C@]1(C(=O)Nc3ccc(C#CCCO)cc31)[C@H]2c1ccccc1OCCO`, the z-score in assay [1] is -0.732; in assay [2] it was -0.498 (inactive); in [3], 0.716 (inactive); in assay [5] it was 0.573 (inactive); in [6], 0.626 (inactive); in [7], -0.88 (inactive). Also, the z-score in assay [8] was -1.22 (inactive); in assay [9], 1.5; in assay [13], -1.08; in assay [14], -6.55 (inactive); in [15] it was 0.55 (inactive); in [16] it was 0.175 (inactive). For the same compound, the composite z-score in [4] is -0.408 (inactive); in [10], 0.177; in assay [11] it was 0.154 (inactive); in assay [12], 0.736.
Turning to `CC1CC/C=C\[C@H]2OC34C=CCN(C(C)(C)C)C(=O)[C@H]3N(CCCCCO)C(=O)[C@@H]4C2C(=O)O1` (stereo not given in full), the z-score in assay [1] was -0.643; in [2] it was 0.349 (inactive); in assay [3], 0.285 (inactive); in assay [5] it was 0.121 (inactive); in [6] it was -0.202 (inactive); in [7] it was 0.338 (inactive). Further, the z-score was 0.338 (inactive) in [8]; 0.0992 in assay [9]; -0.375 in assay [13]; -4.58 (inactive) in assay [14]; 0.139 (inactive) in assay [15]; 0.408 (inactive) in assay [16]. The composite z-score is 0.797 (inactive) in [4], -0.102 in assay [10], 0.28 (inactive) in assay [11] and -0.48 in assay [12].
